In PubChem BioAssay AID2058 (Sanford-Burnham Center for Chemical Genomics, 2009):
Among all 290,000 compounds or so, about 150 (0.052%) were called active.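 Rule for the calls: active = inhibition of at least 50% with at least 30 cells and total cytoplasm GFP at most 10,000,000; inconclusive = under 30 cells or total GFP of 10,000,000 plus; inactive = the rest.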 The full list was thinned out, with actives kept by preference. Results with a measured potency or affinity are listed apart.

Target: G-protein coupled receptor 35 (Homo sapiens) (UniProt Q9HC97)
Experiment: inhibition of zaprinast-stimulated GPR35 beta-arrestin translocation – imaging, U2OS, beta-arrestin-GFP, zaprinast agonist, primary screen (AID 2058)
Conditions: zaprinast antagonism, at 10 µM, stronger effect = higher value

Sequence of G-protein coupled receptor 35 (Homo sapiens) (Q9HC97 whole entry, looked up): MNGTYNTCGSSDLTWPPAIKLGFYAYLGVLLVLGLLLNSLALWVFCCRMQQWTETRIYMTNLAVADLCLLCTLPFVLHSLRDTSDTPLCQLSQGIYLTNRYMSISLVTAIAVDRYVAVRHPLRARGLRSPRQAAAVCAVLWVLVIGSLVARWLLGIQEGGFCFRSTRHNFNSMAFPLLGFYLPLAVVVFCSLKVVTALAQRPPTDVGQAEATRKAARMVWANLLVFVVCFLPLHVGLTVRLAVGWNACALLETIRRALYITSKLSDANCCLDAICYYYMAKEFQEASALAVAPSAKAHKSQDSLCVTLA

inhibition, active:
CN1CC=C2C(C#N)=C(N)C(C#N)(C#N)[C@H](c3cccc(Cl)c3)C2C1 (stereo partly specified) 101%
O=C(/C=C/c1ccccc1)NC(NC(=S)Nc1ccc(Cl)cc1Cl)C(Cl)(Cl)Cl (stereo unspecified) 76.2%
COc1ccc(NC(=S)N(CCN2CCOCC2)Cc2cc3cc4c(cc3[nH]c2=O)OCCO4)cc1 98.1%
CC[n+]1ccc(/C=C/c2ccc(N(C)C)cc2)c2ccccc21 103%
CSc1nc(Cl)c(C#N)c(-c2ccc(C)cc2)n1 61.8%

inhibition, inactive:
COc1cccc(/C=C(\C#N)c2nc3ccc(C)cc3[nH]2)c1OCC(=O)O -10.4%
CCOC(=O)c1cnn(CCOC(=O)C2CC2)c1NC(=O)C1CC1 -5.8%
CCN(CC)C(=O)c1ccc(-c2nnc(Nc3ccc(C(=O)NC)cc3)c3ccccc23)cc1 5%
CC(=O)Nc1sc(N/N=C/c2ccc(C)cc2)nc1-c1ccc(C)cc1 -2.6%
O=C(CCCN1C(=O)S/C(=C\C=C\c2ccccc2)C1=O)Nc1ccc(O)cc1 18.5%
O=C(CCn1cccn1)Nc1ccc2c(c1)OCCO2 18.7%
O=C(CSc1nc2cc(Cl)ccc2c(=O)n1Cc1ccco1)Nc1ccc(S(=O)(=O)N2CCOCC2)cc1 -2.6%
CC(O)CSc1nc2c(c(=O)n(C)c(=O)n2C)n1CCCc1ccccc1 (stereo unspecified) 18.8%
COc1cccc(Nc2nc(N)c([N+](=O)[O-])c(N3CCOCC3)n2)c1 0.4%
COC(=O)c1ccc(/C=C(\C#N)C(=O)NC(C)c2ccccc2)cc1 (stereo unspecified) -3.1%
CCN(CC)c1ccc2c(Cl)cc(=O)oc2c1 4.5%
COc1cc(/C=C2\C(=N)N3N=C(S(C)(=O)=O)SC3=NC2=O)cc(OC)c1OCCOc1ccccc1C 3.6%
O=C(OCc1cc(Cl)ccc1OC(F)F)c1ccc([N+](=O)[O-])o1 8.7%
O=C(NNC(=S)Nc1ccc(F)cc1F)c1ccco1 -12.7%
COc1ccccc1N=Nc1ccc(N)c(C)c1 5.6%
CCc1ccc(/C=C2/SC(=S)N(CCC(=O)Nc3ccc(C(=O)O)cc3)C2=O)cc1 -13.9%
CCN1/C(=C/C=C/C=C/c2sc3ccccc3[n+]2CC)Sc2ccccc21 58.9%
S=c1[nH]nc(COc2ccccc2)n1/N=C/c1c(Cl)cccc1Cl 0.3%
O=C(CSc1nc(O)c(C2CCCCC2)c(=O)[nH]1)Nc1ccccc1Cl -1.9%
COc1ccccc1NC(=O)Cn1c(=O)n(C)c(=O)c2sc3c(c21)COC(C)(C)C3 5.9%
N#CC(C#N)=C1C=C2C=C(N3CCOCC3)CCC2CC1 (stereo unspecified) 1.7%
Cc1cc(C)c(S(=O)(=O)N2CCCOC2CNC(=O)C(=O)NCc2cccs2)c(C)c1 (stereo unspecified) -5.9%
COc1ccc(OCC(O)CNC(=O)Nc2ccccc2)cc1 (stereo unspecified) 1.5%
CCCC(=O)N1CCN(c2nc3c(OC)ccc(Cl)c3s2)CC1 12.2%
CCc1ccc(/C=C2/SC(=S)N(CCC(=O)Nc3cccnc3)C2=O)cc1 -11.4%
CC(C)CCN1CCNC(=O)C1CC(=O)NCCCN1CCOCC1 (stereo unspecified) -0.8%
CCC(C(=O)O)n1nc(-c2ccccc2)c2cc(Cl)ccc21 (stereo unspecified) -3.2%
COc1c(S(=O)(=O)Nc2cccnc2)ccc(Cl)c1Cl 0.5%
COC(=O)Cn1c(C)c(/C=C/c2cc[n+](C)cc2)c2ccccc21 17.9%
Cc1cccc(/C=C2/S/C(=N/N=C3\CC4CCC3(C)C4(C)C)NC2=O)c1 (stereo unspecified) 1.3%
O=S(=O)(NN1CCOCC1)c1cc(Cl)cc(Cl)c1O -8.3%
CC1(C)CC(NCCN2CCN(C3=CC(=C(C#N)C#N)CC(C)(C)C3)CC2)=CC(=C(C#N)C#N)C1 -1%
O=c1c(Cl)c(Cl)cnn1Cc1ccc(F)cc1 49.1%
Cc1cc(C)cc(N=Cc2[nH]c3ccc(Br)c(Cl)c3c2O)c1 41%
Cc1nc(CC(=O)O)c(-c2ccccc2)s1 -2.4%
CCCc1ccc(/C=C2\C(=O)c3ccccc3C(O)=C2C(=O)OCC)cc1 21.2%
COC1CCN(C(=O)c2cc(COc3ccc(-n4cncn4)cc3)on2)CC1 17.9%
COc1ccc(/C=C2\CC/C(=C\c3ccc(OC)c(OC)c3)C2=O)cc1OC -1.3%
Cc1ccc(C2C3CSCC=C3C(C#N)=C(N)C2(C#N)C#N)cc1 (stereo unspecified) 1.6%
CC(C)c1ccc(C(=O)NC(=S)Nc2ccc3[nH]c(=O)[nH]c3c2)cc1 -6.7%
Cc1ccc(-c2c(C(=O)N/N=C/c3ccc(C)o3)nnn2-c2nonc2N)cc1 9.3%
O=[N+]([O-])c1c(Nc2cccc(O)c2)cc(Cl)c2nonc12 35%
O=c1ccc2cc3c4c(c2o1)CCCN4CCC3 22.1%
O=C(O)COc1ccc(/C=C/C(=O)c2ccc3ccccc3c2)cc1 12.2%
COc1ccc(C2SCCN2C(=S)Nc2ccc(F)cc2)cc1 (stereo unspecified) -0.3%
COC(=O)C1CN(S(=O)(=O)c2cc(OC)ccc2OC)CCS1 (stereo unspecified) -8.4%
COCCCNC(=S)N(CCCN(C)C)Cc1cc2cc3c(cc2[nH]c1=O)OCCO3 -7.4%
CCOC(=O)CC1C(=O)NCCN1c1nc2ccc(C)cn2c(=O)c1/C=C1\SC(=S)N(C(C)CC)C1=O (stereo unspecified) 43.7%
Cc1ccc(OC(C)C(=O)Nc2ccc(S(=O)(=O)Nc3nccs3)cc2)cc1 (stereo unspecified) -8.6%
NNC(=O)c1sc(-c2ccc(Cl)cc2)cc1N 10.1%
COc1ccc(/C=C2/SC(=S)N(Cc3ccccc3)C2=O)cc1O -18.7%
O=c1c(Cc2ccc(F)cc2)c(O)ccn1Cc1cccc(Cl)c1 -9.1%
CC(=O)c1cc2c(cc1N/C(=N/S(=O)(=O)c1ccccc1)c1ccc(Cl)cc1)OCO2 13.2%
CCc1ccc2[nH]c(=O)c(CN(CCN3CCOCC3)C(=O)Nc3ccccc3F)cc2c1 8.5%
CC(C)N1C(=O)S/C(=C\c2ccc(-c3ccc(Cl)c(C(=O)O)c3)o2)C1=O -27.6%
O=C(N/N=C/c1cccs1)[C@H]1C[C@@H]1c1ccccc1 9.8%
Cc1ccc(C(=O)N(CC(=O)NC2CCCC2)c2ccccc2C)s1 4.4%
COc1ccc(/C=C2\SC(=S)N(CCC(=O)N3CCCCC3)C2=O)cc1 1.2%
O=C(NN1CCOCC1)c1ccccc1Br 2.6%
COc1cc(CN2CCCC(C)C2)ccc1OCc1ccccc1 (stereo unspecified) 9.5%
Cc1ccc(S(=O)(=O)N/N=C/c2cccc(OC3CSC3)c2)cc1 9.4%
COc1ccc(/C=C2\SC(=S)N(CCCC(=O)Nc3ccc(C(=O)O)cc3)C2=O)cc1OC 30%
O=C(Nc1ccc(S(=O)(=O)Nc2ccccc2)cc1)c1ccc(CN2CCOCC2)cc1 -0.3%
Cn1cc(CN2CCC(n3nccc3NC(=O)c3ccccc3Cl)CC2)cn1 -15.2%
Cc1c(C(=O)Nc2cccc(N(C)S(C)(=O)=O)c2)cccc1[N+](=O)[O-] -4.4%
O=C(O)c1ccc(CSc2nc3ccc(NC(=O)c4ccccc4C(=O)O)cc3s2)cc1 -3.4%
CCCCc1nc(SCC(=O)Nc2nnc(CCCC)s2)n[nH]1 -13.1%
COc1cc(-c2nc(Cc3c(F)cccc3Cl)no2)cc(OC)c1OC 7.3%
Cc1cccc(N=Cc2cc(Br)cc(Cl)c2O)c1 -33.9%
C/C(=N\NC(=O)c1cc(-c2ccc(C)s2)[nH]n1)c1ccncc1 -6.8%
COc1ccc(C2=NOC(C(=O)Nc3cccc(O)c3)C2)cc1 (stereo unspecified) -13.8%
CCOC(=O)C1=C(Cc2ccc(C)cc2)C(=O)c2ccccc2C1=O 5%
CC(C)(C)C(=O)C[n+]1ccccc1 -9.2%
O=C(COc1ccc(Cl)cc1Cl)NCCSc1ccc(Cl)cc1 -14.2%
N=C1/C(=C\c2ccc(-c3cc(Cl)cc(Cl)c3)o2)C(=O)N=C2SC=C(c3ccccc3)N12 -4.5%
Cc1cc(N2C(=O)C(O)=C(C(=O)c3ccc(C)o3)C2c2ccc([N+](=O)[O-])cc2)no1 (stereo unspecified) 4.2%
CCCOc1ccc([C@@H]2C3CN(C(=O)OCC)CC=C3C(C#N)=C(N)C2(C#N)C#N)cc1OC (stereo partly specified) 16.5%
CCOc1ccccc1N(C)C(=O)Cn1ncc2c([nH]c3ccc(C)cc32)c1=O -6.9%
CC(C)CCn1c(CN2CCOCC2)nc2c1c(=O)n(C)c(=O)n2C -9.6%
COC(=O)C1=C(C)N=C2SCCC(=O)N2C1c1cc(Br)ccc1OC (stereo unspecified) -10.8%
COc1ccc(-c2cc3c(=O)n(CC(=O)NC4CCN(Cc5ccccc5)CC4)ncn3n2)cc1 19.6%
CC(=O)N1CCc2[nH]c3ccccc3c2C1 4.9%
CCc1ccc(C(C)NC(=O)c2ccc3c(c2)OCO3)cc1 (stereo unspecified) -12.5%
O=C(c1cc(-c2ccccc2Cl)nc2ccccc12)N1CCOCC1 10.1%
CCOC(=O)c1c(-c2ccc(C)cc2)csc1NC(=O)/C(C#N)=C/c1ccc(O)c(OC)c1 2.7%
Cc1c(C(=O)Nc2ccc(Cc3ccncc3)cc2)cccc1[N+](=O)[O-] -1.8%
